From publication PMC5540273 (PLoS ONE, 2017) come the findings set out here.

Structures are written as SMILES. Read-outs that look alike come from different tables or passages of the source.

One assay relates to CDK4-cyclinD1. The settings on record: n = 1.
For the next assay, the system named is CDK4-cyclinD3. The conditions noted are these: n = 1.
Another assay deals with CDK4. The conditions noted are these: n = 1.
For another assay, the system named is CDK5. The conditions noted are these: concentration: 1 μM, replicates: in singlicate; n = 1.
Another assay concerns CDK7. The settings on record: concentration: 1 μM, replicates: in singlicate; n = 1.
The subject of a further assay is CDK8. The settings on record: concentration: 1 μM, replicates: in singlicate; n = 1.
In another assay the test system is CDK9. The conditions noted are these: concentration: 1 μM, replicates: in singlicate; n = 1.
The next assay concerns CDKL1. The conditions noted are these: concentration: 1 μM, replicates: in singlicate; n = 1.
A further assay concerns CDKL2. The settings on record: concentration: 1 μM, replicates: in singlicate; n = 1.
In the next assay the test system is CDKL3. The conditions noted are these: concentration: 1 μM, replicates: in singlicate; n = 1.
Another assay has as its system CDKL5. The conditions noted are these: concentration: 1 μM, replicates: in singlicate; n = 1.
The test system of another assay is CHEK1. The settings on record: concentration: 1 μM, replicates: in singlicate; n = 1.
The test system of a further assay is CHEK2. The conditions noted are these: concentration: 1 μM, replicates: in singlicate; n = 1.
For the next assay, the system named is CIT. The conditions noted are these: concentration: 1 μM, replicates: in singlicate; n = 1.
The next assay relates to CLK1. The settings on record: concentration: 1 μM, replicates: in singlicate; n = 1.
Another assay has as its system CLK2. The settings on record: concentration: 1 μM, replicates: in singlicate; n = 1.
Another assay deals with CLK3. The settings on record: concentration: 1 μM, replicates: in singlicate; n = 1.
The subject of a further assay is CLK4. The settings on record: concentration: 1 μM, replicates: in singlicate; n = 1.
The test system of another assay is CSF1R-autoinhibited. The settings on record: concentration: 1 μM, replicates: in singlicate; n = 1.
A further assay relates to CSF1R. The conditions noted are these: concentration: 1 μM, replicates: in singlicate; n = 1.
Where [1] appears, read: concentration: 1 μM, replicates: in singlicate.
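Further: KINOMEscan kinase panel screen.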

On to `CC(C)c1cc(-c2ccc3c(N)n[nH]c3c2)nc(N)n1` [GSK2250882], for which the “%Inh” value is 0% in the assay with CDK4-cyclinD1 (setting [1]); 0% in the assay on CDK4-cyclinD3 (setting [1]); 0% in the assay with CDK4 (setting [1]); 0% with CDK5; 0% with CDK7; 20% in the assay on CDK8. For the same molecule, the “%Inh” value came to 0% with CDK9; 23% in the assay with CDKL1; 20% with CDKL2; 0% with CDKL3; 0% with CDKL5; 0% with CHEK1. In addition, the “%Inh” value with CHEK2 was determined as 84%; with CIT, 5%; in the assay on CLK1, 59%; in the assay on CLK2, 21%; with CLK3 it was 0%; in the assay with CLK4 it was 62%. In addition, the entries for the “%Inh” value with CSF1R-autoinhibited and with CSF1R were 6% and 5%, respectively.

As to `O=C(Nc1n[nH]c2nc(-c3cccs3)c(Br)cc12)C1CCCC1` [SB-743341], the “%Inh” value is reported as 11% with CDK4-cyclinD1 (setting [1]); 40% with CDK4-cyclinD3 (setting [1]); 16% in the assay with CDK4 (setting [1]); 24% in the assay on CDK5; 60% in the assay with CDK7; 75% in the assay with CDK8. Also, the “%Inh” value in the assay on CDK9 was 27%; in the assay with CDKL1, 10%; in the assay with CDKL2, 87%; in the assay on CDKL3 it was 0%; with CDKL5 it was 0%; with CHEK1, 9%. The “%Inh” value with CHEK2 was determined as 9%; in the assay on CIT, 4%; in the assay with CLK1, 0%; in the assay on CLK2, 18%; in the assay on CLK3, 31%; with CLK4, 12%. In addition, the “%Inh” value with CSF1R-autoinhibited is reported as 0%; with CSF1R, 18%.

For `NS(=O)(=O)c1cccc(N/C=C2\C(=O)Nc3ccc(S(=O)(=O)Cc4c(Cl)cccc4Cl)cc32)c1` [GSK398099], the “%Inh” value with CDK4-cyclinD1 (setting [1]) was determined as 0%; in the assay with CDK4-cyclinD3 (setting [1]) it was 18%; with CDK4 (setting [1]), 0%; with CDK5, 0%; with CDK7, 0%; in the assay on CDK8, 0%. Moreover, the “%Inh” value in the assay on CDK9 is reported as 0%; in the assay with CDKL1, 100%; with CDKL2 it was 37%; with CDKL3, 0%; in the assay on CDKL5, 0%; with CHEK1, 6%. The “%Inh” value in the assay on CHEK2 worked out at 0%; with CIT, 22%; with CLK1, 43%; with CLK2, 33%; in the assay on CLK3 it was 4%; in the assay with CLK4, 0%. Further, the “%Inh” value in the assay with CSF1R-autoinhibited amounted to 0%; in the assay on CSF1R, 3%.

Regarding `CS(=O)(=O)Cc1ccc(Nc2nccc(-c3c(-c4cccc(NC(=O)C5CCCCC5)c4)nn4ncccc34)n2)cc1` [GSK350559], the “%Inh” value with CDK4-cyclinD1 (1 µM) is listed as 15%; with CDK4-cyclinD3 (1 µM) it was 18%; in the assay on CDK4 (1 µM), 18%; in the assay with CDK5, 4%; with CDK7, 6%; in the assay with CDK8, 0%. Moreover, the “%Inh” value in the assay with CDK9 is recorded as 0%; in the assay with CDKL1 it was 0%; in the assay with CDKL2, 5%; with CDKL3 it was 0%; in the assay with CDKL5 it was 33%; in the assay with CHEK1 it was 12%. The “%Inh” value in the assay with CHEK2 is 0%; in the assay with CIT, 10%; in the assay with CLK1 it was 10%; with CLK2, 10%; in the assay with CLK3 it was 24%; in the assay on CLK4, 0%. Besides, the “%Inh” value in the assay on CSF1R-autoinhibited is reported as 35%; with CSF1R, 79%.

As to `CC[C@@H]1CO[C@H](C(=O)Nc2ccccc2)CN1c1cc(-c2ccc3c(N)n[nH]c3c2)nc(NC)n1` [GSK2376236], the “%Inh” value amounted to 0% in the assay on CDK4-cyclinD1 (setting [1]); 5% in the assay on CDK4-cyclinD3 (setting [1]); 0% in the assay on CDK4 (setting [1]); 0% in the assay on CDK5; 0% in the assay on CDK7; 5% in the assay on CDK8. For the same molecule, the “%Inh” value in the assay on CDK9 is reported as 0%; in the assay with CDKL1, 8%; with CDKL2, 6%; in the assay with CDKL3, 0%; with CDKL5, 0%; with CHEK1, 2%. The “%Inh” value in the assay with CHEK2 is recorded as 29%; in the assay with CIT, 98.5%; in the assay with CLK1, 37%; in the assay on CLK2 it was 0%; in the assay on CLK3, 7%; in the assay with CLK4, 0%. Also, the entries for the “%Inh” value with CSF1R-autoinhibited and in the assay on CSF1R were 0% and 12%, respectively.

Turning to `COC(=O)c1cccc(NC(=O)NC2CCN(c3ccnc(Nc4ccc(OC)cc4)n3)C2)c1` (centres unmarked) [GSK1379746], the “%Inh” value in the assay on CDK4-cyclinD1 (setting [1]) is reported as 34%; in the assay on CDK4-cyclinD3 (setting [1]) it was 0%; in the assay on CDK4 (setting [1]), 19%; in the assay on CDK5, 0%; in the assay with CDK7, 0%; in the assay with CDK8, 48%. Further, the “%Inh” value with CDK9 was found to be 1%; with CDKL1, 14%; with CDKL2, 77%; in the assay on CDKL3, 0%; in the assay on CDKL5, 0%; in the assay with CHEK1 it was 0%. The “%Inh” value with CHEK2 was determined as 0%; in the assay with CIT, 0%; in the assay with CLK1 it was 21%; in the assay on CLK2, 100%; in the assay on CLK3 it was 0%; in the assay on CLK4, 24%. The “%Inh” value in the assay on CSF1R-autoinhibited stood at 28%; with CSF1R, 0%.

`CCn1c(-c2c(N)noc2C)nc2cnccc21` [SB-737856]: the “%Inh” value was 0% in the assay with CDK4-cyclinD1 (setting [1]); 9% in the assay with CDK4-cyclinD3 (setting [1]); 0% in the assay on CDK4 (setting [1]); 8% with CDK5; 0% with CDK7; 0% in the assay with CDK8. Further, the “%Inh” value in the assay on CDK9 came to 0%; with CDKL1 it was 17%; in the assay on CDKL2, 22%; with CDKL3, 0%; with CDKL5 it was 0%; in the assay on CHEK1, 0%. The “%Inh” value was found to be 0% in the assay with CHEK2; 22% in the assay with CIT; 26% in the assay on CLK1; 0% with CLK2; 0% with CLK3; 13% with CLK4. Also, the results for the “%Inh” value in the assay on CSF1R-autoinhibited and with CSF1R were 0% and 14%, respectively.

For `CNCc1ccc2nc(NC(=O)c3ccc(C(C)(C)C)cc3)cn2c1`, the “%Inh” value in the assay with CDK4-cyclinD1 (setting [1]) is on record as 14%; in the assay with CDK4-cyclinD3 (setting [1]), 0%; with CDK4 (setting [1]), 3%; in the assay on CDK5 it was 0%; with CDK7 it was 8%; in the assay on CDK8 it was 1%. In addition, the “%Inh” value is given as 3% with CDK9; 0% in the assay with CDKL1; 0% in the assay on CDKL2; 0% in the assay on CDKL3; 23% with CDKL5; 5% with CHEK1. In addition, the “%Inh” value with CHEK2 came to 0%; with CIT, 0%; in the assay on CLK1, 87%; with CLK2, 22%; with CLK3, 0%; in the assay on CLK4 it was 3%. The “%Inh” value with CSF1R-autoinhibited is given as 2%; in the assay on CSF1R, 42%.

With `COc1ccc(Nc2nccc(N3CCC(NC(=O)c4cc5ccccc5s4)C3)n2)cc1` (centres unmarked) [GSK1379738], the “%Inh” value in the assay on CDK4-cyclinD1 (setting [1]) is listed as 0%; with CDK4-cyclinD3 (setting [1]), 6%; in the assay with CDK4 (setting [1]), 19%; in the assay on CDK5 it was 0%; with CDK7, 0%; with CDK8, 6%. Also, the “%Inh” value is listed as 2% in the assay on CDK9; 8% in the assay on CDKL1; 35% with CDKL2; 0% in the assay on CDKL3; 0% in the assay with CDKL5; 100% in the assay with CHEK1. Further, the “%Inh” value with CHEK2 turned out to be 0%; with CIT, 0%; in the assay on CLK1, 24%; in the assay on CLK2 it was 7%; with CLK3, 4%; in the assay with CLK4 it was 0%. Moreover, the “%Inh” value with CSF1R-autoinhibited is given as 0%; with CSF1R, 19%.

For `O=C1NC(=O)C(c2ccc(Cl)cc2)=C1Nc1cccc(Cl)c1` [SB-317651], the “%Inh” value is on record as 12% with CDK4-cyclinD1 (setting [1]); 0% in the assay with CDK4-cyclinD3 (setting [1]); 100% with CDK4 (setting [1]); 0% in the assay with CDK5; 16% with CDK7; 2% with CDK8. For the same molecule, the “%Inh” value in the assay with CDK9 came to 0%; in the assay with CDKL1 it was 11%; with CDKL2 it was 20%; with CDKL3, 2%; in the assay on CDKL5, 0%; in the assay on CHEK1, 0%. Moreover, the “%Inh” value with CHEK2 came to 0%; in the assay on CIT, 0%; in the assay on CLK1, 91.6%; with CLK2 it was 34%; with CLK3, 2%; with CLK4, 16%. Moreover, the “%Inh” value came to 6% in the assay with CSF1R-autoinhibited and 13% with CSF1R.
